Laboratory results reported in PubChem BioAssay (NCI).
About 83,000 compounds went through this panel and 20% of them were active in at least one assay; those are over-represented in the sample as a whole.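 Note: values are percent growth. 100 is the growth of untreated cells, values between 100 and 0 indicate rising inhibition; between -100 and 0 indicates cell death.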 The source made the active and inactive calls. The calls were made as follows: active = growth percent below 10; inactive = the rest.

Test system: HCT-116 colon
Assay: NCI-60 one-dose screen, 48 h (100 = growth as untreated, 0 = no growth, -100 = all killed)
Settings: 10 µM unless noted

| SMILES | growth |
| --- | --- |
| O=C(O)C1C[C@](O)(c2ccc(F)cc2)[C@@H](c2ccc(F)cc2)O1 (stereo partly drawn) | 100% (inactive) |
| N=C(N)c1ccc(-c2ccc(-c3ccc(Cl)cc3Cl)o2)cc1 | -68.8% (active) |
| C[N+](C)(C)CCOC(OCC[N+](C)(C)C)(c1ccccc1)c1ccccc1 | 105% (inactive) |
| NC(N)=N/N=C/CO | 94.1% (inactive) |
| CCCCNC(=O)NS(=O)(=O)c1ccc(N2N=C(c3ccc(C)cc3C)CC2c2ccc(N(C)C)cc2)cc1 (stereo not drawn) | 39.3% (inactive) |
| N[C@H]1CCC[C@@H]1NCCCCN1C(=O)c2cccc3cccc(c23)C1=O | 32% (inactive) |
| O=C1Nc2ccccc2/C1=N/N=C/c1c[nH]c2ccccc12 | 72.4% (inactive) |
| C[C@@H]1CC[C@@H]2[C@@H]1[C@H](OC(=O)/C=C/c1ccccc1)[C@]1(C3CCCCC3)C[C@@H](NC(=O)CO)[C@@]2(C)O1 | 85.7% (inactive) |
| CCCN1CCN(c2ccc3nc(-c4ccc5nc(-c6ccc(OCC)c(OCC)c6)[nH]c5c4)[nH]c3c2)CC1 | -83.4% (active) |
| CCc1cc(Cc2cc(CC)cc(C(C)(C)C)c2O)c(O)c(C(C)(C)C)c1 | 6.96% (active) |
| CNC(=O)c1c(NC(=O)c2ccc(C(C)(C)C)cc2)sc2c1CCC(=O)C2 | 0.171% (active) |
| CC(C)(C)c1ccc(C(=O)Nc2sc3c(c2C(N)=O)CCC(=O)C3)cc1 | -30.5% (active) |
| COc1ccc(-n2nnc(C(=O)NCCc3c[nH]c4ccc(F)cc34)c2C)cc1 | 93.5% (inactive) |
| C=CCN1C(=O)[C@]2(SC1=S)[C@H](c1cccc(Cl)c1)CN(C)[C@]21C(=O)NC2C=CC(Cl)=C[C@H]21 (stereo partly drawn) | 33.4% (inactive) |
| C=C1C(=O)O[C@H]2[C@H]1CC/C(COC(=O)/C=C\C(=O)NCc1ccc(Cn3c(=O)sn(CCCC)c3=O)cc1)=C\CC[C@@]1(C)O[C@@H]21 | -77.5% (active) |
| CN1C[C@@H](c2ccc(Cl)cc2)[C@]2(NC(=S)N(c3ccc(F)c(Cl)c3)C2=O)[C@@]12C(=O)NC1C=CC(Cl)=C[C@H]12 (stereo partly drawn) | -49% (active) |
| c1ccc2[nH]c(SSc3nc4ncncc4[nH]3)nc2c1 | 20.8% (inactive) |
| CCCCCOC(=O)c1cccc(NC(=O)CN(CC)CC)c1 | 74.9% (inactive) |
| CN(CCCCCCCCNc1ccnc2ccccc12)Cc1ccc(-c2ccc(-c3ccc(C#N)cc3)s2)cc1 | -86.5% (active) |
| CN(C)c1ccc2cc(-c3ccc(Cl)c(Cl)c3)c(N)nc2c1 | 13.3% (inactive) |

| SMILES | growth |
| --- | --- |
| CCN(CC)CC(=O)Nc1cccc(C(=O)OC(C)C)c1 | 72.8% (inactive) |
| CN(C)S(=O)(=O)n1cnc([C@@H]2[C@@H]3C(=O)OC[C@@H]3C[C@]23N=CN(Cc2ccccc2)C3=O)c1 | 100% (inactive) |
| O=C(Oc1ccc([N+](=O)[O-])cc1)c1ccc(CBr)cc1 | 87.8% (inactive) |
| CCN(CC)CCOc1ccc(/C(=C(\C)c2ccc(F)c(OC)c2)c2ccc(Cl)cc2)cc1 | 1.56% (active) |
| CCOC(=O)c1nnn(C(Cc2ccccc2Cl)C(=O)OCC)c1C (stereo not drawn) | 100% (inactive) |
| COc1ccc2c(c1)/C(=C\c1sc(=S)[nH]c1O)C(C(=O)O)=N2 | 99.6% (inactive) |
| Cc1cc(Cc2cc(C)cc(C(C)(C)C)c2O)c(O)c(C(C)(C)C)c1 | 8.68% (active) |
| N#Cc1c(N)nc2c(nnn2-c2cccc(Br)c2)c1N | 91.3% (inactive) |
| O=C(NCc1cn(Cc2cccc(Oc3ccccc3)c2)nn1)c1cccnc1NCc1ccc(Cl)cc1 | 22.1% (inactive) |
| Nc1ccc(-c2cc3c(Nc4ccc(OCc5cccc(F)c5)c(Cl)c4)ncnc3s2)cc1 | 50.7% (inactive) |
| COc1cccc(-c2nc3sccn3c2-c2ccnc(NCCNS(=O)(=O)c3c(Cl)cccc3Cl)c2)c1 | 48.8% (inactive) |
| CC(=O)OCCc1ccccc1 | 94.7% (inactive) |
| NS(=O)(=O)Oc1ccc(-c2sc3cc(O)ccc3c2C(=O)c2ccc(OCCN3CCCCC3)cc2)cc1 | 43.5% (inactive) |
| NC(=O)c1c(NC(=O)c2ccc(C(F)(F)F)cc2Cl)sc2c1CCC(=O)C2 | -56.9% (active) |
| Cc1c(C)c2c(c(C)c1NC(=O)/C=C\C(=O)O)CCC(C)(CCCC(C)CCCC(C)CCCC(C)C)O2 (stereo not drawn) | 4.08% (active) |
| Cl.Fc1c[c-]c(-c2ccccn2)c(F)c1.[Pt].c1ccc([PH+](C[PH+](c2ccccc2)c2ccccc2)c2ccccc2)cc1 | -83.4% (active) |
| O=C(Nc1ccccc1)c1sc(-c2cccc(C(F)(F)F)c2)cc1O | 67.9% (inactive) |
| COc1ccc(/C(C)=N/NS(=O)(=O)c2ccc(C)cc2)cc1OC | 95.1% (inactive) |
| O=C(CC12CC3CC(CC(C3)C1)C2)NCCOCCOCCOCCNC(=O)c1cc2c(o1)C(=O)c1ccccc1C2=O | -19.6% (active) |

Test system: HCC-2998 colon
Assay: as above
Settings: 10 µM unless noted

| SMILES | growth |
| --- | --- |
| O=C(O)C1C[C@](O)(c2ccc(F)cc2)[C@@H](c2ccc(F)cc2)O1 (stereo partly drawn) | 115% (inactive) |
| N=C(N)c1ccc(-c2ccc(-c3ccc(Cl)cc3Cl)o2)cc1 | -93.2% (active) |
| C[N+](C)(C)CCOC(OCC[N+](C)(C)C)(c1ccccc1)c1ccccc1 | 97% (inactive) |
| NC(N)=N/N=C/CO | 119% (inactive) |
| CCCCNC(=O)NS(=O)(=O)c1ccc(N2N=C(c3ccc(C)cc3C)CC2c2ccc(N(C)C)cc2)cc1 (stereo not drawn) | 46.1% (inactive) |
| N[C@H]1CCC[C@@H]1NCCCCN1C(=O)c2cccc3cccc(c23)C1=O | 53.9% (inactive) |
| O=C1Nc2ccccc2/C1=N/N=C/c1c[nH]c2ccccc12 | 101% (inactive) |
| C[C@@H]1CC[C@@H]2[C@@H]1[C@H](OC(=O)/C=C/c1ccccc1)[C@]1(C3CCCCC3)C[C@@H](NC(=O)CO)[C@@]2(C)O1 | 95.4% (inactive) |
| CCCN1CCN(c2ccc3nc(-c4ccc5nc(-c6ccc(OCC)c(OCC)c6)[nH]c5c4)[nH]c3c2)CC1 | -79.5% (active) |
| CCc1cc(Cc2cc(CC)cc(C(C)(C)C)c2O)c(O)c(C(C)(C)C)c1 | 4.71% (active) |
| CNC(=O)c1c(NC(=O)c2ccc(C(C)(C)C)cc2)sc2c1CCC(=O)C2 | 23.3% (inactive) |
| CC(C)(C)c1ccc(C(=O)Nc2sc3c(c2C(N)=O)CCC(=O)C3)cc1 | 17.1% (inactive) |
| COc1ccc(-n2nnc(C(=O)NCCc3c[nH]c4ccc(F)cc34)c2C)cc1 | 106% (inactive) |
| C=CCN1C(=O)[C@]2(SC1=S)[C@H](c1cccc(Cl)c1)CN(C)[C@]21C(=O)NC2C=CC(Cl)=C[C@H]21 (stereo partly drawn) | 78.2% (inactive) |
| C=C1C(=O)O[C@H]2[C@H]1CC/C(COC(=O)/C=C\C(=O)NCc1ccc(Cn3c(=O)sn(CCCC)c3=O)cc1)=C\CC[C@@]1(C)O[C@@H]21 | -80.3% (active) |
| CN1C[C@@H](c2ccc(Cl)cc2)[C@]2(NC(=S)N(c3ccc(F)c(Cl)c3)C2=O)[C@@]12C(=O)NC1C=CC(Cl)=C[C@H]12 (stereo partly drawn) | 77.8% (inactive) |
| c1ccc2[nH]c(SSc3nc4ncncc4[nH]3)nc2c1 | 18.2% (inactive) |
| CCCCCOC(=O)c1cccc(NC(=O)CN(CC)CC)c1 | 98.9% (inactive) |
| CN(CCCCCCCCNc1ccnc2ccccc12)Cc1ccc(-c2ccc(-c3ccc(C#N)cc3)s2)cc1 | -89.6% (active) |
| CN(C)c1ccc2cc(-c3ccc(Cl)c(Cl)c3)c(N)nc2c1 | 44.7% (inactive) |

| SMILES | growth |
| --- | --- |
| CCN(CC)CC(=O)Nc1cccc(C(=O)OC(C)C)c1 | 99.5% (inactive) |
| CN(C)S(=O)(=O)n1cnc([C@@H]2[C@@H]3C(=O)OC[C@@H]3C[C@]23N=CN(Cc2ccccc2)C3=O)c1 | 98.6% (inactive) |
| O=C(Oc1ccc([N+](=O)[O-])cc1)c1ccc(CBr)cc1 | 103% (inactive) |
| CCN(CC)CCOc1ccc(/C(=C(\C)c2ccc(F)c(OC)c2)c2ccc(Cl)cc2)cc1 | -33.2% (active) |
| CCOC(=O)c1nnn(C(Cc2ccccc2Cl)C(=O)OCC)c1C (stereo not drawn) | 109% (inactive) |
| COc1ccc2c(c1)/C(=C\c1sc(=S)[nH]c1O)C(C(=O)O)=N2 | 103% (inactive) |
| Cc1cc(Cc2cc(C)cc(C(C)(C)C)c2O)c(O)c(C(C)(C)C)c1 | 31.6% (inactive) |
| N#Cc1c(N)nc2c(nnn2-c2cccc(Br)c2)c1N | 106% (inactive) |
| O=C(NCc1cn(Cc2cccc(Oc3ccccc3)c2)nn1)c1cccnc1NCc1ccc(Cl)cc1 | 9.38% (active) |
| Nc1ccc(-c2cc3c(Nc4ccc(OCc5cccc(F)c5)c(Cl)c4)ncnc3s2)cc1 | 38.6% (inactive) |
| COc1cccc(-c2nc3sccn3c2-c2ccnc(NCCNS(=O)(=O)c3c(Cl)cccc3Cl)c2)c1 | 99.4% (inactive) |
| CC(=O)OCCc1ccccc1 | 87% (inactive) |
| NS(=O)(=O)Oc1ccc(-c2sc3cc(O)ccc3c2C(=O)c2ccc(OCCN3CCCCC3)cc2)cc1 | 59.5% (inactive) |
| NC(=O)c1c(NC(=O)c2ccc(C(F)(F)F)cc2Cl)sc2c1CCC(=O)C2 | -6.6% (active) |
| Cc1c(C)c2c(c(C)c1NC(=O)/C=C\C(=O)O)CCC(C)(CCCC(C)CCCC(C)CCCC(C)C)O2 (stereo not drawn) | 79.8% (inactive) |
| Cl.Fc1c[c-]c(-c2ccccn2)c(F)c1.[Pt].c1ccc([PH+](C[PH+](c2ccccc2)c2ccccc2)c2ccccc2)cc1 | -87.4% (active) |
| O=C(Nc1ccccc1)c1sc(-c2cccc(C(F)(F)F)c2)cc1O | 98.2% (inactive) |
| COc1ccc(/C(C)=N/NS(=O)(=O)c2ccc(C)cc2)cc1OC | 99.9% (inactive) |
| O=C(CC12CC3CC(CC(C3)C1)C2)NCCOCCOCCOCCNC(=O)c1cc2c(o1)C(=O)c1ccccc1C2=O | -73.7% (active) |
